Screen size: about 75,000 compounds; about 5,700 (7.6%) were called active. Roughly 7% stayed inconclusive and do not appear here. This is one part of a sample in which actives are shown more often than they occur. Calls come from the whole dose curve; as a rule, active = well fitted inhibition curve with a large enough effect; inconclusive = small, poorly fitted or top-dose-only effect; inactive = no such curve, though single readings can be large or run the other way.
These compounds were tested against 3-hydroxyacyl-CoA dehydrogenase type-2 (Homo sapiens) (UniProt Q99714) (assay: qHTS Assay for Inhibitors of HSD17B4, hydroxysteroid (17-beta) dehydrogenase 4). Settings: recombinant HSD17B10, NADH fluorescence kinetic; series mostly up to 57.1 µM; activity change, negative = inhibition: at the top concentration.
Description: Assay Overview: NIH Molecular Libraries Screening Centers Network [MLSCN] NIH Chemical Genomics Center [NCGC] Structural Genomics Consortium [SGC] Grant number: None HADH2: Hydroxyacyl-Coenzyme A dehydrogenase, type II, was supplied by researchers at the Structural Genomics Consortium, Oxford University lab (PI Udo Oppermann). The mitochondrial enzyme 17-hydroxysteroid dehydrogenase type 10 (HSD17-10) previously classified as type II hydroxyacyl-CoA dehydrogenase (HADH2) catalyzes the NAD+ dependent oxidation of a variety of substrates including acyl-CoAs, androgens and neurosteroids as well as bile acids(Shafqat N, Marschall HU, Filling C, et al. Biochemical Journal. 2003;376(Pt 1):49-60). […] The enzyme was produced by E.coli fermentation as His-tagged recombinant for the purpose of X-ray structure determination, and had been mass-spectrometry characterized. Inhibition of HADH2 activity was screened by utilizing beta-hydroxybutyryl coenzyme A as an electron donor and NAD+ as an electron acceptor/cofactor. An increase in the fluorescence intensity due to conversion of NAD+ to NADH was used to measure the enzyme activity.
Assay Protocol: Buffer: 100 mM Tris-HCl pH 9.0, containing 0.01 % Tween-20. Reagents/Controls: Buffer in columns 3 and 4 as negative control (no enzyme). Substrate/cofactor solution: 1 mM NAD+ and 90 uM beta-hydroxybutyryl coenzyme A (Sigma-Aldrich, St. Louis, MO) final concentrations dispensed throughout the plate. Enzyme: 20 nM HADH2 final concentration in columns 1, 2, 5-48. Column 1 is neutral (100% activity). Column 2 contained titration of apomorphine (Sigma-Aldrich, A 4393, PubChem CID 2215, top concentration 500 uM, then 1:2 dilution in duplicate) Assay Steps: Three uL of enzyme were dispensed to 1536-well Greiner black solid bottom plates. Compounds and controls (23 nL) were transferred via Kalypsys PinTool. The plates were incubated for 15 min at room temperature, and then 1 uL of substrate/cofactor solution was added to start the reaction. The plates were immediately transferred to and read every 30 seconds for 4 min on ViewLux High-throughput CCD imager (Perkin-Elmer) using 360 nm excitation and 450 nm emission fluorescence protocol. The fluorescence intensity difference between the last and the first time points was used to compute reaction progress.
In the case of `CCOc1ccc(C(=O)N(Cc2ccc(N(C)C)cc2)C2CCS(=O)(=O)C2)cc1` (stereo not given), the “activity change, negative = inhibition” value is reported as 9.23% (inactive).
For `CCc1ccc(NC(=O)CSc2nnc(-c3cnccn3)n2Cc2ccco2)cc1`, the “activity change, negative = inhibition” value was -6.46% (inactive).
With `COc1ccc(C)cc1-n1nnnc1SCC(=O)c1cc(C)n(Cc2ccco2)c1C` the “activity change, negative = inhibition” value was -5.37% (inactive).
In the case of `O=S(=O)(N1CCOCC1)N1CCN(c2ccccc2F)CC1`, the “activity change, negative = inhibition” value is reported as 0.766% (inactive).
`O=C(OCC(=O)c1cccs1)C1=COCCO1` was tested, and the “activity change, negative = inhibition” value was 8.65% (inactive).
For `CCCC[C@@H]1C[C@H]1C(NC(=O)c1ccco1)c1ccc(C(=O)OC)cc1` (stereo not given in full), the “activity change, negative = inhibition” value was -1.66% (inactive).
With `CCCN(CCC)CCNC(=O)c1cc2c(C)nc3ccccc3c2o1` the “activity change, negative = inhibition” value was -25.7% (inactive).
In the case of `CCOC(=O)C1=C(CC)Nc2ccccc2N=C1NC(=O)c1cccc(S(=O)(=O)N2CCCC2)c1`, the “activity change, negative = inhibition” value is reported as -10.6% (inactive).
For `COc1cccc2cc(C(=O)N(C)C)c(=O)oc12`, the “activity change, negative = inhibition” value was -22.2% (inactive).
`Cc1ccc(OCC(O)CN2CCN(CC(O)COc3ccc(C)cc3Cl)CC2)c(Cl)c1` (stereo not given) was tested, and the “activity change, negative = inhibition” value was 0.725% (inactive).
For `CC(C)n1c(C(O)c2ccccc2)nc2ccccc21` (stereo not given), the “activity change, negative = inhibition” value was 12.2% (inactive).
With `O=S(=O)(O)CCN1CCOCC1` the “activity change, negative = inhibition” value was 1.92% (inactive).
`N#CCCN1CCN(S(=O)(=O)c2ccc(S(=O)(=O)NC3CCCCC3)cc2)CC1` was tested, and the “activity change, negative = inhibition” value was -1.99% (inactive).
With `CCC(C)(C(=O)NC1CCCC1)N(C(=O)CNC(C)=O)c1ccc(C)cc1` (stereo not given) the “activity change, negative = inhibition” value was -3.05% (inactive).
With `CNc1ncnc2ccc(-c3cccc(NS(C)(=O)=O)c3)cc12` the “activity change, negative = inhibition” value was 4.55% (inactive).
For `Cc1ccc2cc3cc(C(=O)N4CCCCCC4)oc3nc2c1`, the Potency was 25.1 µM (active).
In the case of `O=C(CN1C2CCC1CC(NC(=O)C1CC1)C2)NCc1ccccc1` (stereo not given), the “activity change, negative = inhibition” value is reported as 1.53% (inactive).
With `CN(C)c1ncc2nc(-c3ccc(F)cc3)c(=O)n(Cc3ccc(F)cc3)c2n1` the Potency was 3.98 µM (active).
For `CCOC(=O)c1cc2n(c1C)-c1ccccc1C2=O`, the “activity change, negative = inhibition” value was 3.78% (inactive).
For `O=C(CS(=O)(=O)c1cn(Cc2cccc(F)c2)c2ccccc12)N1CCCCC1`, the “activity change, negative = inhibition” value was 2.43% (inactive).
For `NC(=NC(=O)c1ccccc1)C1=C(O)CCC1=O`, the “activity change, negative = inhibition” value was 2.94% (inactive).
In the case of `COC(=O)c1ccc(N(CC(=O)NC2CCCC2)C(=O)CNC(=O)c2ccco2)cc1`, the “activity change, negative = inhibition” value is reported as 3.14% (inactive).
`O=c1[nH]c(-c2ccccc2)c(-c2ccccc2)[nH]1` was tested, and the Potency was 31.6 µM (active).
For `CCC[C@@H]1C[C@@]1(CCC)[C@@H](NC(=O)c1ccccc1)c1ccc(C(=O)OC)cc1`, the “activity change, negative = inhibition” value was 0.355% (inactive).
`CCOC(=O)N1CCC(NC(=O)c2ccc3nc(N4CCOCC4)sc3c2)CC1` was tested, and the “activity change, negative = inhibition” value was -10.9% (inactive).
In the case of `Cn1c(=O)n2n(c1=O)[C@H]1[C@H](O)[C@H]3O[C@H]3C(=O)[C@H]1CC2`, the activity change, negative = inhibition is reported as -7.54% [at 11.4 µM] (inactive).
`Cc1c(O)cc(O)c2c(=O)c(-c3ccc(O)cc3)coc12` was tested, and the “activity change, negative = inhibition” value was 1.02% (inactive).
In the case of `O=c1c(-c2ccccc2)coc2c(CN3CCOCC3)c(O)ccc12`, the Potency is reported as 31.6 µM (active).
With `CN1C(=O)c2ccc(NC(=O)c3c(F)c(F)c(F)c(F)c3F)cc2C1=O` the Potency was 12.6 µM (active).
For `OC(COc1ccccc1)Cn1cc(Br)cn1` (stereo not given), the “activity change, negative = inhibition” value was 7.04% (inactive).
In the case of `CCOC(=O)NCc1ccc2c(c1)OCO2`, the “activity change, negative = inhibition” value is reported as -1.13% (inactive).
`CC(C(=O)Nc1ccccc1-c1ccccc1)N1CCOCC1` (stereo not given) was tested, and the “activity change, negative = inhibition” value was 12.3% (inactive).
In the case of `CCOC(=O)c1sc(NC(=O)CSc2ncccn2)c(C#N)c1C`, the “activity change, negative = inhibition” value is reported as 3.84% (inactive).
`Cn1nc(-c2ccc(Cl)cc2)c2cc(C(=O)NCc3ccco3)sc21` was tested, and the Potency was 31.6 µM (active).
`O=C(c1ccc(O)cc1)c1ccc(C(=O)O)c(C(=O)O)c1` was tested, and the “activity change, negative = inhibition” value was -7.84% (inactive).
In the case of `C=CCn1c(N)c(S(=O)(=O)c2cccs2)c2nc3ccccc3nc21`, the Potency is reported as 25.1 µM (active).
`O=C(CC1OC(=O)c2ccccc21)NC1CCCCC1` (stereo not given) was tested, and the “activity change, negative = inhibition” value was -3.03% (inactive).
`O=C1OC(C(O)CO)C(O)=C1O` (stereo not given) was tested, and the “activity change, negative = inhibition” value was 7.41% (inactive).
With `O=C(O)CCC(=O)N(Cc1cccs1)Cc1cccs1` the “activity change, negative = inhibition” value was -14.2% (inactive).
In the case of `Cc1ccc(C(=O)N2CCCCCC2)cc1Br`, the “activity change, negative = inhibition” value is reported as 0.826% (inactive).
`CC(C)(C)OC(=O)c1c(N)n(CCCN2CCCC2=O)c2nc3ccccc3nc12` was tested, and the Potency was 25.1 µM (active).
`COc1ccccc1NC(=O)CSc1nc2sc(C)c(C)c2c(=O)n1Cc1ccco1` was tested, and the “activity change, negative = inhibition” value was -11.5% (inactive).
In the case of `Cc1ccccc1NC(=O)Cc1nnc(SCC(=O)N2CCN(c3ccccc3)CC2)n1C`, the “activity change, negative = inhibition” value is reported as -23.9% (inactive).
In the case of `CC1(C)OC2CC3C4CCC5=CC(=O)CCC5(C)C4(F)C(O)CC3(C)[C@]2(C(=O)CCl)O1` (stereo not given in full), the “activity change, negative = inhibition” value is reported as -11.4% (inactive).
In the case of `COc1ccc2c(=O)cc(-c3ccccc3)oc2c1O`, the “activity change, negative = inhibition” value is reported as -0.613% (inactive).
In the case of `Cc1onc(-c2ccccc2Cl)c1C(=O)NCCn1ccc2ccccc21`, the “activity change, negative = inhibition” value is reported as 2.57% (inactive).
In the case of `CCCCOCCCNC(=O)c1ccccc1OCC`, the “activity change, negative = inhibition” value is reported as 1.37% (inactive).
In the case of `Cc1c2c(nc3ccccc13)-c1cccc(=O)n1C2`, the Potency is reported as 7.94 µM (active).
In the case of `O=C(Nc1c(C(=O)N2CCCCC2)cnn1-c1ccccc1)c1ccco1`, the “activity change, negative = inhibition” value is reported as 6.7% (inactive).
In the case of `Cc1cc(C(=O)OCC(=O)c2c(N)n(C)c(=O)n(C)c2=O)c(C)o1`, the Potency is reported as “inactive”.
With `Cc1cc(C)c2c(n1)nn1c(N3CCOCC3)cc(C)nc21` the Potency was 12.6 µM (active).
In the case of `COC(=O)c1cnn2c(C(F)(F)F)cc(-c3ccco3)nc12`, the Potency is reported as 25.1 µM (active).
In the case of `Cc1cccc(NC(=O)c2ccc3ccccc3n2)n1`, the “activity change, negative = inhibition” value is reported as -20.5% (inactive).
For `CCN(CCCCOC(=O)c1ccc(OC)c(OC)c1)C(C)Cc1ccc(OC)cc1` (stereo not given), the “activity change, negative = inhibition” value was -2.4% (inactive).
In the case of `COc1ccc2[nH]c3c(=O)n(Cc4ccco4)cnc3c2c1`, the Potency is reported as 3.16 µM (active).

Reference: PubChem BioAssay AID893 (National Center for Advancing Translational Sciences (NCATS), 2007)
% is set by controls: 0 for no effect and ±100 for the full control effect; potency is the fitted concentration of half-maximal effect.
Note: nearly all actives have a fitted effect of over 70% in size.
